# Measles CPE = compounds protecting cells from measles virus cytopathic effect, primary screen, measles RdRp inhibitor project, single point, MLSMR library, absorbance. protection (pct of control), % at 4 µM. Measles virus-infected cells, CPE protection. actives 1.5% (n = 140,000); in the data active = protection mostly above about 24%, no sharp cut-off; inactive = mostly below about 26%
# CYP2C19 act = human CYP2C19 activators, primary screen, biochemical, luminescence. recombinant CYP2C19, luciferin-H EGE luminescence; hits give high values; 0 = fully inhibited enzyme, 1 = untreated enzyme. AID 1025, 2008. 96,000 tested, under 10 active. activation factor at 5 µM;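 active = activation factor of at least 2 at 5 µM in the primary screen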;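 note: 0 = wells with 2.5 mM tranylcypromine and 1 = vehicle-only wells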
# Target sequence (P33261 whole entry, looked up): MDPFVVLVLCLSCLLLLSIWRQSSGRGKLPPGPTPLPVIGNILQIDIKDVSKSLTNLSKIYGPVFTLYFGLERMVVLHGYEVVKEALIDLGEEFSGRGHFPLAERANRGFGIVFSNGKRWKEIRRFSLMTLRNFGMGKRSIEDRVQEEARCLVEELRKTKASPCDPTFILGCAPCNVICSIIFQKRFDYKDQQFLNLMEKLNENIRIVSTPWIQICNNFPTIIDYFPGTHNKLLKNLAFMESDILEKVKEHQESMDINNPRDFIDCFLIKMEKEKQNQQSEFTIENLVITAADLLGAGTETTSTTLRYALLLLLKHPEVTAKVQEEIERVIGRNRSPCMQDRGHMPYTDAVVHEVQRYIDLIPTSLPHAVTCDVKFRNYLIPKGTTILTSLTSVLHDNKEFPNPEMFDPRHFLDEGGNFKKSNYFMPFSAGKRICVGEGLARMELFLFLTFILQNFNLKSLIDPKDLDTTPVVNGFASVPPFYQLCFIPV
# CYP2C9 inh = blockers of cytochrome P450 2C9 activity – biochemical, luminescence, ADME assay, primary screen. P11712. CYP2C9 Supersomes, luciferin-H conversion. inhibition, % at 5 µM. actives 20% (n = 96,000). AID 777, 2007;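 active = blocking of liver enzyme CYP2C9 beyond about 50% at 5 µM, limit read from the data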
# CYP2C9 activ = human CYP2C9 activators, primary screen, biochemical, luminescence; Cytochrome P450 2C9 (Homo sapiens), P11712; AID 1024, 2008; recombinant CYP2C9, luciferin-H conversion; hits give high values; factor 1 = untreated enzyme, 0 = blocked; activation factor at 5 µM; actives 1.4% (n = 96,000);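 active = activation factor of 2 or more for CYP2C9 at a 5 µM dose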;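 note: 0 = sulfaphenazole-blocked wells and 1 = vehicle-only wells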
# CYP2C19 inh = blockers of cytochrome P450 2C19 activity – biochemical, luminescence, ADME assay, primary screen | actives 21% (n = 96,000) | P33261 | inhibition, % at 5 µM | CYP2C19 Supersomes, luciferin-H EGE luminescence, 30 min;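 active = CYP2C19 inhibition above a set limit at 5 µM in the primary screen, cut at about 50% in these data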;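 note: plate controls were negative control wells for no effect and 2.5 mM tranylcypromine positive control for full effect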
# * = called active by the depositor; . = no result given. Only some compounds are listed: those with a hit (about 22% of all), similar ones and a draw of the others.
SMILES,Measles CPE,CYP2C19 act,CYP2C9 inh,CYP2C9 activ,CYP2C19 inh
O=C(NCCO)C(F)(F)C(F)(F)C(F)(F)OC(F)(C(=O)NCCO)C(F)(F)F (centres undefined),10,1,38,0.6,2
CN(C)CCSc1nnc2[nH]c3ccccc3c2n1,2,.,.,.,.
COc1ccc(OC)c(N(CC(=O)N2CCC(C)CC2)S(=O)(=O)c2ccc(OC)c(OC)c2)c1,3,0.8,39,0.6,16
CC(C)[C@H](NS(=O)(=O)c1ccc2c(c1)OCCO2)C(=O)OCC(=O)Nc1cc(Cl)ccc1Cl,12,.,.,.,.
CCN(CC)S(=O)(=O)c1ccc(-c2nnc3sc4cccc(C)c4n23)cc1,21,0.3,78*,0.2,72*
O=C(CSc1ccc2ccccc2c1)Nn1cnnc1,14,0.1,90*,0.1,88*
O=C(NCCn1ccc2ccccc21)c1ccc(S(=O)(=O)N2CCCCC2)cc1,2,0.8,56*,0.4,17
Cc1nc(S(=O)(=O)N(C)c2ccccc2)c(C#N)c(C)c1Cl,11,0.9,-8,1.1,14
Cc1ccc(N(C(=O)C2CCC(=O)N2)C2(C(=O)NC3CCCC3)CCCCC2)cc1 (centres undefined),8,1,22,0.8,4
Cn1nc(CC(=O)NCCN2C(=O)CSC2=O)c2ccccc2c1=O,2,0.3,-15,1.2,70*
COc1ccc(N(Cc2cc3ccc(C)cc3[nH]c2=O)C(C)=O)cc1,5,0.9,24,0.8,10
COC(=O)CSc1nnc(-c2ccccc2OC)n1-c1ccc(C)cc1,4,0.8,20,0.8,22
CCCCN(C)Cc1c(C)[nH]c2ccc(OCC)cc2c1=O,27,1.2,3,1,-15
CCOc1ncccc1C(=O)OCC(=O)N1CC(=O)Nc2ccccc21,9,1.1,-32,1.3,-11
Cc1ccccc1NC(=O)c1csc2c1CCCC2,23,0.8,-6,1.1,20
Cc1cc2ccccc2c(=O)n1CC(=O)NCc1ccco1,6,0.5,-156,2.6*,54*
O=C(O)c1cccc(-n2nnnc2SCc2ccccn2)c1,7,1,-18,1.2,2
Oc1ccc(Nc2nc(-c3cccs3)cs2)cc1,17,.,.,.,.
COc1ccccc1NC(=O)Cn1c(=O)oc2ccccc21,6,0.7,-10,1.1,30
COc1ccc(OC)c2[nH]c(=O)c(CCNC(=O)CC(C)C)cc12,20,0.7,-154,2.5*,32
COc1cccc(-c2nc3ccccc3s2)c1,15,1,9,0.9,0
CCCc1ccc2c(N)c(C#N)sc2n1,.,0.1,27,0.7,90*
CC1CCN(c2nc(-c3ccccc3O)nc3ccccc23)CC1,38*,1,21,0.8,-3
Nc1nc(-c2cccnc2)nn1C(=O)COc1ccccc1,12,1.1,-10,1.1,-10
CCc1c(C)nc(N)n2c(SCC(=O)N3CCN(c4ccccc4F)CC3)nnc12,.,1,4,1,-4
SMILES,Measles CPE,CYP2C19 act,CYP2C9 inh,CYP2C9 activ,CYP2C19 inh
COc1ccc(/C=N/NC(=O)c2cccc([N+](=O)[O-])c2)cc1OC(=O)c1ccccc1,2,0.6,48,0.5,42
Cc1ccc2oc3nc(C)c(C(=O)O)cc3c(=O)c2c1,7,0.4,31,0.7,60*
Cc1cccc(N2CCN(C(=O)C3CCN(S(=O)(=O)c4cccnc4)CC3)CC2)c1C,18,0.9,20,0.8,14
O=C(NC1CCCCC1)c1cc(Cl)ccc1[N+](=O)[O-],9,.,.,.,.
Cc1ccc2oc(=O)c3cnn(CC(=O)N(CCCN4CCOCC4)Cc4ccco4)c3c2c1,41,.,.,.,.
Cc1cc(NCCOCCO)n2ncc(-c3ccc(Cl)cc3)c2n1,5,0.7,28,0.7,29
Cc1c(N=Cc2ccccn2)c(=O)n(-c2ccccc2)n1C,14,1,3,1,0
O=C(COc1ccc(/C=N/NS(=O)(=O)c2ccccc2)cc1)Nc1ccc(F)cc1,48,0.8,65*,0.4,17
CC1(C)N=C(c2ccc(Cl)cc2)C(=O)N1,5,0.1,34,0.7,87*
CC(=O)/C(C#N)=C1\NC(=O)C(Cc2ccccc2Cl)S1 (centres undefined),38*,.,.,.,.
CC1CCc2sc(C(=O)N=Nc3c(O)[nH]c4ccccc34)cc2C1 (centres undefined),15,.,.,.,.
CC(=O)Nc1ccc(S(=O)(=O)N2CCOCC2)cc1,7,.,.,.,.
Cn1c(SCCCC(=O)c2ccc(F)cc2)nnc1-c1ccncc1,17,0.3,59*,0.4,71*
CCCCCCCCn1c(N2CCN(c3cccc(Cl)c3)CC2)nc2c1c(=O)[nH]c(=O)n2C,7,0.9,52*,0.5,15
NC(=S)Cc1nc2n(n1)Cc1ccccc1-2,50*,1,1,1,-1
Oc1ccc(/C=N/n2c3ccccc3c3ccccc32)cc1,0,0.8,73*,0.3,20
COC(=O)c1ccc(OCC(=O)Nc2nn(-c3ccccc3)nc2C(N)=O)cc1,6,1.1,0,1,-7
C=CCN(CC(=O)Nc1c(C)cccc1CC)C(=O)SCCC,7,0.4,12,0.9,65*
Cc1cc(C)c(OCC(=O)Nc2cccc(O)c2)cc1C,5,0.3,35,0.7,75*
CCc1nnc(NC(=O)CSc2nnc(-c3ccccc3OC)n2-c2ccccc2)s1,4,.,.,.,.
CCOC(=O)C(C(=O)Nc1ccccn1)C1CCCCC1 (centres undefined),13,0.8,41,0.6,16
CCc1c(C)nc2[nH]nc(NC(=O)C(F)(F)F)n2c1=O,51*,1,10,0.9,3
COC(=O)C1CCN(C(=O)COC(=O)[C@@H]2CC(O)CN2S(=O)(=O)c2ccc3c(c2)OCCO3)CC1 (some centres undefined),12,.,.,.,.
O=C(CSc1nnc(-c2cccs2)n1-c1cccc(Cl)c1)c1cccc2c1OCCO2,15,0.3,85*,0.2,72*
CSc1nc(-c2ccco2)cc(-c2ccccc2)c1C#N,3,0.8,66*,0.3,25
O=C(CNS(=O)(=O)c1ccccc1)Nc1ccc(C(F)(F)F)cc1,7,0.5,30,0.7,51*
CCOc1ccccc1-n1nnnc1SCC(=O)Nc1cc2oc3ccccc3c2cc1OC,6,1,51*,0.5,-4
CC(C)C(=O)N1CCN(c2nc(-c3ccccc3)c3c(c2C#N)CCCC3)CC1,4,0,94*,0.1,98*

# From PubChem
